From ChEMBL document CHEMBL4513216, “Probing the Open Global Health Chemical Diversity Library for Multistage-Active Starting Points for Next-Generation Antimalarials” (ACS Infect Dis, 2020) come the findings set out here.

Molecules are shown by their SMILES. About 2,100 (3.2%) of roughly 65,000 compounds showed an effect of 50% or more. The median lay at about -52%. Many of the other results were omitted from the sample, so strong results are more common in it than they were.

This test has as its system Plasmodium falciparum. The test is described as follows: Screen against P. falciparum Asexual Blood Stage (ABS), at 5uM. The class given is functional, Dd2. Conditions: tested at 5 uM.
Turning to `CN(C)CCN1CC2(CCCN(c3ncc(Cl)cc3F)C2)CCC1=O` (configuration not stated), the INHIBITION is 82.8%.
The result for `FC(F)Oc1ccccc1CN1CCCC(c2nccn2CC2CC2)C1` (configuration not stated) reads 86.4%.
The result for `CC(O)CN1CCN(C(=O)Cc2ccccc2Cl)CC1` (configuration not stated) reads -179%; that for `CN(C)CCNC(=O)[C@H]1C[C@H]2CN(c3ncccn3)C[C@H]2N1C`, -64.2%; that for `Clc1cccc(C(NCc2ncc[nH]2)c2ccccn2)c1` (configuration not stated), 86.9%.
Consider `Cc1ccc(Sc2ccc(CN3CCC4(CCCNC4=O)C3)o2)cc1` (configuration not stated), for which the INHIBITION was determined as 73.1%.
As to `CCN(CC)C(=O)C1CCC2(CCNCC2)CO1` (configuration not stated), the INHIBITION was -31.8%.
The same measure for `Cc1ccsc1CNCC1CCCN1c1cccnn1` (configuration not stated): 78.8%.
The same measure for `Cc1nc(O)cc(CN2CC=C(c3cnn(C(C)(C)C)c3)CC2)n1`: -58.8%; for `Cc1ccc(CCN[C@@H]2c3ccccc3C3(CCNCC3)[C@H]2O)s1`: 87.1%.
The result for `CNC(=O)c1ccc2c(c1)C1(CCN(CCOC)CC1)C(=O)N2` reads -12.8%.
As for `CC(C)n1ccc2c(C(=O)NC3CN4CCC3CC4)cccc21` (configuration not stated), the INHIBITION is listed as -67.1%.
The result for `Cc1cnc(Nc2cccc(C3CCCN3Cc3cn(C)nc3C)n2)s1` (configuration not stated) reads 89.8%; that for `O=C(c1ccoc1)N1CCO[C@@H]2CNC[C@@H]21`, -14.6%.
The result for `COc1ccc(NC(=O)CCN2CC=C(c3cnn(C)c3)CC2)c(C)c1` reads -33.1%; that for `Cc1ccccc1CNCC(O)c1ccc(OC(C)C)cc1` (configuration not stated), 92.4%.
Regarding `CN(Cc1nccs1)c1nc(-c2ccccn2)nc2c1CCNCC2`, the INHIBITION is reported as 83.7%.
The result for `COc1ccccc1C1CNC(=O)c2nc(-c3ncc[nH]3)[nH]c2C1` (configuration not stated) reads 89.1%; that for `Cc1nc(CN2CCO[C@H]3CN(C(=O)c4ccncc4)C[C@H]32)cs1`, -109%; that for `CN1CCC(N2CCN3C(=O)NC[C@H]3C2)CC1`, -11%.
The same measure for `Cc1cc(C(F)(F)F)nc(N2CCN3CCCC3C2)n1` (configuration not stated): -144%; for `Cc1nn(C)c(Oc2ccc(Cl)cc2)c1CN1CCC(CN)C1` (configuration not stated): 92.8%; for `CNS(=O)(=O)CC(=O)NC(C)Cc1ccc(Br)cc1` (configuration not stated): -89.6%.
Turning to `COc1ccc(CCN)cc1-c1ccc(S(C)(=O)=O)cc1`, the INHIBITION is on record as 21.8%.
The result for `Cc1ccc(S(=O)(=O)N2C[C@@H]3CCN[C@@H]3C2)cc1` reads 4.39%; that for `CC(C)N1CCC(N(C)c2ccnc(N(C)C)n2)CC1`, 39.1%.
The result for `CN1CCCC1c1ccc(N2CCOCC2)cn1` (configuration not stated) reads -144%; that for `Cc1ccc2c(c1)C1(CCNCC1)CC2NC(C)C` (configuration not stated), -31.2%; that for `Cc1nc(CN2CCN(C(=O)Cc3cccc(Cl)c3)CC2)no1`, -18.4%.
For `COc1ccccc1CN(C)C(=O)CN1CC(n2nc(C)cc2C)C1`, the INHIBITION is recorded as 78.2%.
For `NC1CCCCN(Cc2cc(-c3ccccc3OC(F)(F)F)no2)C1` (configuration not stated), the INHIBITION is listed as 71.1%.
The same measure for `Cc1cccc(CN2C[C@@H]3OCCN(S(=O)(=O)N(C)C)[C@@H]3C2)n1`: -43.1%; for `COCCCN1CCCC12CCN(Cc1cccnc1OC)CC2`: 8.49%; for `O=C(NCCc1c[nH]cn1)c1ccccc1C1CCNC1` (configuration not stated): -101%.
The same measure for `CN1CCn2c(-c3ccccc3)cnc2C12CCN(CC1CC1)CC2`: 80.9%; for `c1ccc(CN2CCOCC3(CCN(C4CCOCC4)C3)C2)cc1` (configuration not stated): 82.2%; for `FC(F)CN1CCOC(Cn2cccn2)C1` (configuration not stated): -69.4%.
The same measure for `O=C(NC[C@]12COC[C@H]1CN(Cc1cccnc1)C2)C1CCC1`: -49.9%; for `CC(NCC1CCN(CCO)CC1)c1cccc(Cl)c1` (configuration not stated): 84.8%; for `CCN1CCN(c2ccc(F)cc2C(C)NCc2ccncc2)CC1` (configuration not stated): 72.4%.
Turning to `Cc1cccc(CN2CCN3C(=O)NC[C@H]3C2)n1`, the INHIBITION is listed as -4.56%.
The same measure for `O=C(C1CCCCC1)N1C[C@H]2CNC[C@H]2C1`: 44.5%; for `CO[C@H]1CCN(C2CCOCC2)C[C@@H]1Cc1ccccc1`: 78.7%; for `O=C(c1ccc(-n2cccn2)nc1)N1CCC(c2ccc(O)cc2)CC1`: 75.1%.
The result for `COCCN1C[C@H]2CCC[C@@H](CNc3ncccn3)[C@H]2C1` reads 23.6%.
As to `CCOc1ncccc1C(=O)N1CCN(C)C2(CCN(C)CC2)C1`, the INHIBITION is on record as 10.3%.
The same measure for `CC(C)NC(=O)[C@H]1C[C@@H]2[C@@H](C1)OCCN2Cc1cccnc1`: -95.4%.
The same measure for `O=C(CN(C1=NCCCCC1)c1ccc(Cl)cc1)c1ccccc1`: 75.5%; for `Cc1noc(C)c1CN1C[C@@H]2COC[C@@H](C(=O)N3CCCO3)[C@@H]2C1`: -40.4%; for `CCc1noc(CC)c1CC(=O)N1CCCC(N2CCCCC2)C1` (configuration not stated): -22.8%.
The same measure for `Cc1cnn(CC(C)NCc2cc(C#N)ccc2F)c1` (configuration not stated): -49.9%; for `CC(C)C(NC(=O)c1ccco1)C(=O)N1CCC2(CC1)OCCO2` (configuration not stated): -80.1%.
